Data published in PubChem BioAssay (NCATS).
Results filed as inconclusive are left out. Active and inactive are the calls of the source. Unless noted, the call rests on the fitted dose curve.

Legend:
[1] = biological target: Luciferin 4-monooxygenase (Photinus pyralis) (UniProt P08659); test: Biochemical firefly luciferase enzyme assay for NPC (AID 624030; active means well fitted curve in the direction sought with a large enough effect; an effect the other way counts as inactive or inconclusive;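 further: purified P. pyralis luciferase at 10 nM with luciferin and ATP substrate; series mostly up to about 59 µM; 0% = DMSO and -100% = full luciferase inhibition by PTC124 control; nearly all actives have a fitted effect of over 70% in size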)
Procedure, shortened: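 Purified P. pyralis luciferase at 10 nM in 50 mM Tris Acetate (final), luminescence read within 5 minutes of enzyme addition to compounds. Activity normalised to PTC124 versus DMSO; concentration-response curves classed by r2, magnitude and activity.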

[2] = S16 Schwann cell viability assay (CellTiter-Glo assay) (AID 624031; active means well fitted curve in the direction sought with a large enough effect; an effect the other way counts as inactive or inconclusive;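 further: native untransfected S16 rat Schwann cells; cellular ATP luminescence as a viability measure; series mostly up to about 58 µM; plate controls were DMSO-treated cells for no effect and cell-free wells for full effect; nearly all actives have a fitted effect of over 70% in size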)
Procedure, shortened: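 Concentration-effect curves come from CellTiter-Glo luminescence of S16 rat Schwann cells after 24 h compound exposure. Each reading was normalized to DMSO wells (0%) and wells without cells, and curves were ranked by r2 and response magnitude.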

[3] = biological target: Bile acid receptor (Homo sapiens) (UniProt Q96RI1); test: qHTS assay for small molecule antagonists of farnesoid X receptor signaling (AID 588526); further: on the % scale 0 is the no-effect control and ±100 the full control effect
Procedure, shortened: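 Antagonist mode: titrated compounds tested against chenodeoxycholic acid stimulation (normalized to 50 uM CDCA and DMSO) in GeneBLAzer HEK293T cells for 16 h. Beta-lactamase read by CCF4 fluorescence; IC50 from Hill fits.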

[4] = biological target: Glucocorticoid receptor (Homo sapiens) (UniProt P04150); test: qHTS assay for small molecule agonists of glucocorticoid receptor signaling (AID 588532; active means well fitted curve in the direction sought with a large enough effect in the signal ratio, with a control signal flat; the % refers to the signal ratio;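 further: 100% = dexamethasone at 0.1 µM and 0% = DMSO only wells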); settings: HeLa MMTV-bla, beta-lactamase ratio, agonist, 18 h; stronger effect = higher value; percent of dexamethasone control, DMSO zero
Procedure, shortened: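 MMTV-bla HeLa beta-lactamase reporter cells in 1% charcoal/dextran FBS medium, compounds up to 92 uM for 18 h at 37 C, CCF4 readout; normalized to 0.1 uM dexamethasone (100%), EC50 and efficacy from Hill fits.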

[5] = biological target: Glucocorticoid receptor (Homo sapiens) (UniProt P04150); test: qHTS assay for small molecule antagonists of glucocorticoid receptor signaling (AID 588533; active means well fitted inhibition curve with a large enough effect in the signal ratio, with a control signal flat, not every such curve was filed as active; the % refers to the signal ratio; further: on the % scale 0 is the no-effect control and ±100 the full control effect)
Procedure, shortened: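 Antagonist-mode qHTS: compound titrations added to GRE-bla HeLa cells, then dexamethasone 2 nM final; 18 h, 37 C. CCF4 FRET fluorescence normalized to dexamethasone and DMSO; IC50 from Hill fit.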

[6] = qHTS assay for small molecule antagonists of peroxisome proliferator-activated receptor delta signaling (AID 588535; active means well fitted inhibition curve with a large enough effect in the signal ratio, with a control signal flat, not every such curve was filed as active; the % refers to the signal ratio;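 on max response: cells co-treated with a PPAR-delta agonist as stimulator during compound exposure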); settings: HEK293T PPARd-UAS-bla, beta-lactamase FRET ratio, 18 h; 460 nm channel
Procedure, shortened: (§1)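 Antagonist-mode beta-lactamase reporter (GeneBLAzer PPAR-delta-UAS-bla) in HEK293T cells, 2% charcoal/dextran FBS, 4000 cells/well. Compound titrations, 18 h at 37 C; CCF4 ratio read, IC50 and efficacy from Hill fits.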

[7] = biological target: Peroxisome proliferator-activated receptor delta (Homo sapiens) (UniProt Q03181); test: as above
Procedure, shortened: as §1

[8] = biological target: Peroxisome proliferator-activated receptor gamma (Homo sapiens) (UniProt P37231); test: qHTS assay for small molecule agonists of peroxisome proliferator-activated receptor gamma signaling (AID 588536; active means well fitted curve in the direction sought with a large enough effect in the signal ratio, with a control signal flat, not every such curve was filed as active; the % refers to the signal ratio;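 further: 0% = DMSO basal wells and 100% = rosiglitazone at 2 µM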)
Procedure, shortened: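 PPAR-gamma-UAS-bla HEK293 cells in medium with 1% charcoal/dextran-treated FBS were exposed to compounds for 16 h at 37 C. Beta-lactamase activity was read with CCF4 substrate (405 nm excitation, 460/530 nm emission).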

[9] = biological target: Peroxisome proliferator-activated receptor gamma (Homo sapiens) (UniProt P37231); test: qHTS assay for small molecule antagonists of peroxisome proliferator-activated receptor gamma signaling (AID 588537; active means well fitted inhibition curve with a large enough effect in the signal ratio, with a control signal flat, not every such curve was filed as active; the % refers to the signal ratio;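 further: reporter cells co-stimulated with 50 nM rosiglitazone agonist during compound treatment; % of control where 0% means no effect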)
Procedure, shortened: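 PPARγ-UAS-bla HEK293 cells (3000/well) in 1% charcoal/dextran-stripped FBS are treated with compound, then stimulated with 50 nM rosiglitazone for 16 h at 37 °C. Read-out is CCF4 β-lactamase fluorescence after 2 h at RT. IC50 comes from Hill fits normalised to rosiglitazone and DMSO.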

[10] = biological target: Vitamin D3 receptor (Homo sapiens) (UniProt P11473); test: qHTS assay for small molecule antagonists of vitamin D receptor signaling (AID 588541);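 further: receptor activated by calcitriol during compound treatment; series mostly up to about 77 µM; on the % scale 0 is the no-effect control and ±100 the full control effect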
Procedure, shortened: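 VDR-UAS-bla HEK293T cells in 2% charcoal-stripped FBS were stimulated with 1-alpha,25-dihydroxyvitamin D3 (3 nM final) plus compound for 16 h at 37 C. The beta-lactamase CCF4 readout was normalized to 50 nM agonist and DMSO, and Hill fits gave IC50.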

[11] = biological target: Vitamin D3 receptor (Homo sapiens) (UniProt P11473); test: qHTS assay for small molecule agonists of vitamin D receptor signaling (AID 588543);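 further: 0% = DMSO basal and 100% = reference agonist control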
Procedure, shortened: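 β-lactamase reporter, VDR-UAS-bla HEK293T, agonist mode. Cells plated 5 h at 37 °C, compound titration 16 h at 37 °C, CCF4 dye 2 h RT, ratio 460/530 nm. Hill fit → EC50, efficacy vs 50 nM 1α,25-(OH)2D3.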

[12] = qHTS assay for small molecule agonists of retinoid X receptor alpha signaling (AID 588544); settings: HEK293T RXRa-UAS-bla, beta-lactamase reporter, 18 h; 530 nm emission;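 on activation: 0% = DMSO basal wells and 100% = reference agonist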
[13] = biological target: Retinoic acid receptor RXR-alpha (Homo sapiens) (UniProt P19793); test: as above
[14] = biological target: Thyroid hormone receptor beta (Homo sapiens) (UniProt P10828); test: qHTS assay for small molecule agonists of thyroid hormone receptor beta signaling (AID 588545)
Procedure, shortened: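 Cells (2500/well) were seeded, incubated 4 hrs at 37 C, dosed with a compound series, incubated 18 hrs, loaded with CCF4 dye for 2 hrs at RT, then read for fluorescence. Data were scaled between DMSO (0%) and 10 nM T3 (100%).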

[15] = qHTS assay for small molecule antagonists of retinoid X receptor alpha signaling (AID 588546; active means well fitted inhibition curve with a large enough effect in the signal ratio, with a control signal flat, not every such curve was filed as active; the % refers to the signal ratio;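 further: cells stimulated with 9-cis-retinoic acid as agonist; on the % scale 0 is the no-effect control and ±100 the full control effect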); settings: HEK293T RXRa-UAS-bla, beta-lactamase ratio, antagonist mode; measured here: W530 green channel, cytotoxicity proxy
Procedure, shortened: (§2)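 Beta-lactamase reporter inhibition, read as CCF4 fluorescence ratio (ex 405, em 460/530 nm) after 2 h at RT. HEK293T UAS-bla cells, 2500/well, were stimulated with 9-cis-RA at 500 or 100 nM final alongside test compound for 18 h at 37 C.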

[16] = biological target: Retinoic acid receptor RXR-alpha (Homo sapiens) (UniProt P19793); test: as above; settings: HEK293T RXRa-UAS-bla, beta-lactamase ratio, antagonist mode
Procedure, shortened: as §2

[17] = biological target: Thyroid hormone receptor beta (Homo sapiens) (UniProt P10828); test: qHTS assay for small molecule antagonists of thyroid hormone receptor beta signaling (AID 588547; active means well fitted inhibition curve with a large enough effect in the signal ratio, with a control signal flat, not every such curve was filed as active; the % refers to the signal ratio); settings: TR-UAS-bla HEK293, beta-lactamase ratio, antagonist mode, 18 h
Procedure, shortened: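 TR-UAS-bla GripTite HEK293 cells in 2% charcoal/dextran FBS medium; compounds 0.59 nM to 92 uM with T3 at 0.4nM final, 18 h at 37 C. Beta-lactamase read by CCF4 fluorescence (460/530 nm); Hill fits gave IC50 and efficacy.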

[18] = biological target: Voltage-gated inwardly rectifying potassium channel KCNH2 (Homo sapiens) (UniProt Q12809); test: qHTS Assay for Small Molecule Inhibitors of the Human hERG Channel Activity (AID 588834; active means well fitted curve in the direction sought with a large enough effect; an effect the other way counts as inactive or inconclusive;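 further: top concentration of the series differs between compounds; on the % scale 0 is the no-effect control and ±100 the full control effect; lower thallium flux fluorescence means stronger hERG block; nearly all actives have a fitted effect of over 50% in size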)
Procedure, shortened: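 Concentration-response qHTS measuring drop in thallium-sensitive dye signal. U2OS cells carrying BacMam hERG; compound exposure ~10 min, then stimulation buffer and 2 min read at 1 sec intervals.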

[19] = biological target: Androgen receptor (Homo sapiens) (UniProt P10275); test: qHTS assay for small molecule agonists of androgen receptor signaling (AID 588515; active means well fitted curve in the direction sought with a large enough effect in the signal ratio, with a control signal flat; the % refers to the signal ratio; further: on the % scale 0 is the no-effect control and ±100 the full control effect); settings: AR-UAS-bla HEK293, beta-lactamase ratio, agonist 16 h; stronger effect = higher value
Procedure, shortened: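 EC50 and efficacy came from Hill fits of titrations (up to 92 uM) normalized to 30 nM R1881 as 100% and DMSO as 0%. Compound exposure was 16 h at 37 C on AR-UAS-bla HEK293 cells, with a 405/460/530 nm CCF4 fluorescence read.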

[20] = biological target: Androgen receptor (Homo sapiens) (UniProt P10275); test: qHTS assay for small molecule antagonists of androgen receptor signaling (AID 588516; active means well fitted curve in the direction sought with a large enough effect in the signal ratio, with a control signal flat, not every such curve was filed as active; the % refers to the signal ratio; further: on the % scale 0 is the no-effect control and ±100 the full control effect)
Procedure, shortened: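 HEK293 AR-UAS-bla cells, 10% dialyzed FBS medium; cpd titration + R1881 10 nM final, 16 h 37 C; CCF4 2 h RT; FRET ratio; IC50/efficacy via Hill fit.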

Sequence of Retinoic acid receptor RXR-alpha (Homo sapiens) (P19793 whole entry, looked up): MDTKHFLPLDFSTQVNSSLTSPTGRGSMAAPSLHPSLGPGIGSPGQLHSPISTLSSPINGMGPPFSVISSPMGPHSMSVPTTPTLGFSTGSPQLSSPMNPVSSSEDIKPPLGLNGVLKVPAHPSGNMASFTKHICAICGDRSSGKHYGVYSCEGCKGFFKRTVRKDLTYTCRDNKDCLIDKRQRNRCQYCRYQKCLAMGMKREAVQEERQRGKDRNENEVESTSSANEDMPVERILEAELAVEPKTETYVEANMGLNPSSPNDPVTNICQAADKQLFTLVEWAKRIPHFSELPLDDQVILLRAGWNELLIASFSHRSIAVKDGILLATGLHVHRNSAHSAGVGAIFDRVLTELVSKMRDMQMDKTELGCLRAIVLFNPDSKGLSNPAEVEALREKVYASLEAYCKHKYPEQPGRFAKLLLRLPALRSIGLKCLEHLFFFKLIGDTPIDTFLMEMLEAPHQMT
Sequence of Glucocorticoid receptor (Homo sapiens) (P04150 whole entry, looked up): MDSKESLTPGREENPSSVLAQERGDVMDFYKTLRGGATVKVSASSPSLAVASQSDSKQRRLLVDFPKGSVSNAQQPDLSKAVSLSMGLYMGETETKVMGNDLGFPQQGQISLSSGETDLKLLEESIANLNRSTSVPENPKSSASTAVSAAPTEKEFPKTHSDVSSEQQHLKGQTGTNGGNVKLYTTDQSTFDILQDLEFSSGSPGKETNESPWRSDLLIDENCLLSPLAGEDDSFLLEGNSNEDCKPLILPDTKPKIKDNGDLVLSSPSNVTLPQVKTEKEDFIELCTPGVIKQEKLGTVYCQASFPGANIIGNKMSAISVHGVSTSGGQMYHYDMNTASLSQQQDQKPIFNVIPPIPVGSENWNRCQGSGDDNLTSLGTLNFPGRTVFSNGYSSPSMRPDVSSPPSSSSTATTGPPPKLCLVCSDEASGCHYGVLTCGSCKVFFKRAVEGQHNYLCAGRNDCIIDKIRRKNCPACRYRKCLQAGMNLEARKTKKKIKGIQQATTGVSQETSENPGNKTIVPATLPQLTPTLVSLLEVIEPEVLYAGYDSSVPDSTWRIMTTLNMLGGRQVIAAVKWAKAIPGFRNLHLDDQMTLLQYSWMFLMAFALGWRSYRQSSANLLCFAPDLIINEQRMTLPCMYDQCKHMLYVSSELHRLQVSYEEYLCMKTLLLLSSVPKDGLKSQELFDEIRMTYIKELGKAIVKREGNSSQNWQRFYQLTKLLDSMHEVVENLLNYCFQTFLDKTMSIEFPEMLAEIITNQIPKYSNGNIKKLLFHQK
Sequence of Vitamin D3 receptor (Homo sapiens) (P11473 whole entry, looked up): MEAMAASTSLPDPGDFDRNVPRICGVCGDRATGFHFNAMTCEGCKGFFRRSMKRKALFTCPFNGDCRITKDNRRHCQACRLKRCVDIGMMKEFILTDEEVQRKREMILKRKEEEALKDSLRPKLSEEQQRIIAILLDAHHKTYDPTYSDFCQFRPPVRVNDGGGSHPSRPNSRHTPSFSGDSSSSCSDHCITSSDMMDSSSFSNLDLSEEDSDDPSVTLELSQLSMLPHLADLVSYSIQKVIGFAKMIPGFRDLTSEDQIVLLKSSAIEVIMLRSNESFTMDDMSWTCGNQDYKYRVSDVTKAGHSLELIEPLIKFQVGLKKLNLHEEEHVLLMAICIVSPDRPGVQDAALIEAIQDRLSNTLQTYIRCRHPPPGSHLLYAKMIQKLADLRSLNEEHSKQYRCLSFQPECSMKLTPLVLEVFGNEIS
Sequence of Peroxisome proliferator-activated receptor gamma (Homo sapiens) (P37231 whole entry, looked up): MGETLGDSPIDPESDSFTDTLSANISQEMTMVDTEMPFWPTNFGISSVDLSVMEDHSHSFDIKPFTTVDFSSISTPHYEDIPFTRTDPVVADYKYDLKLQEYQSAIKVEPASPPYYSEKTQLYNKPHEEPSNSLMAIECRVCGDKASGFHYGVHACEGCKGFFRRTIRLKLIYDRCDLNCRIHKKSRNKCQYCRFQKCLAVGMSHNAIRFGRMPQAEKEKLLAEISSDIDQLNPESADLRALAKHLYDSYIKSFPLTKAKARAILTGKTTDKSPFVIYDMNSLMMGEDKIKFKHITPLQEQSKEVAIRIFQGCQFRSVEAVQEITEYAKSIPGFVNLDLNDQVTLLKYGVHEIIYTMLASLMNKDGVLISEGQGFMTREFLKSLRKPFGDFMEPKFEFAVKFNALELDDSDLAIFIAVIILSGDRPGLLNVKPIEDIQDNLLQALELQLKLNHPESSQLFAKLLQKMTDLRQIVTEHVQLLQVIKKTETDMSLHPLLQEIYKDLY
Sequence of Thyroid hormone receptor beta (Homo sapiens) (P10828 whole entry, looked up): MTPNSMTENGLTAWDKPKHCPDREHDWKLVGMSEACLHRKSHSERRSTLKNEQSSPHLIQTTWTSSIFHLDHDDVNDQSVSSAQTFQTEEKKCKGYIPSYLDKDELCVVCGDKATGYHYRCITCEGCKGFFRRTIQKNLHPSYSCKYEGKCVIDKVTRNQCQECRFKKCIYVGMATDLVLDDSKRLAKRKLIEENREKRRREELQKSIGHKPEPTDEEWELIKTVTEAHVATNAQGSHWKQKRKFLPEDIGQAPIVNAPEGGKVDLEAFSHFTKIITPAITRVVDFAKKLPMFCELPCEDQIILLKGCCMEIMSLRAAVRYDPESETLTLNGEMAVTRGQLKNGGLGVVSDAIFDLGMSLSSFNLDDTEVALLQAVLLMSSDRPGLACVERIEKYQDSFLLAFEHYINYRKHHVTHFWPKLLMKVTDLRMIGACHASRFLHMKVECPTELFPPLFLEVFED
Sequence of Luciferin 4-monooxygenase (Photinus pyralis) (P08659 whole entry, looked up): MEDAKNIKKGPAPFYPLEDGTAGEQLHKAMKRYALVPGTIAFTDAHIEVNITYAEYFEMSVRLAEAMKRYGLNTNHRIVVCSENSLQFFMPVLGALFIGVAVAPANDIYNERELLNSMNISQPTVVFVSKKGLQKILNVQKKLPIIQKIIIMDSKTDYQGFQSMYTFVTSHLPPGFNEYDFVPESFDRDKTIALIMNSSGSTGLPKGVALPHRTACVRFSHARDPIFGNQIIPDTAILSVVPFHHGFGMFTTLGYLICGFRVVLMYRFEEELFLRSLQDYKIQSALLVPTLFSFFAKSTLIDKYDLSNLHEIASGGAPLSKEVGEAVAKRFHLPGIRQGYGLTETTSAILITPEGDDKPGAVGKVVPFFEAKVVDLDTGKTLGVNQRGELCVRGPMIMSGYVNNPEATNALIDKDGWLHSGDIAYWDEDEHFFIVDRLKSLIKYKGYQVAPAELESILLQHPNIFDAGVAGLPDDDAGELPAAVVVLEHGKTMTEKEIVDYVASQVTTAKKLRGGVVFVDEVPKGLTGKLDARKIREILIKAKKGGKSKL
Sequence of Peroxisome proliferator-activated receptor delta (Homo sapiens) (Q03181 whole entry, looked up): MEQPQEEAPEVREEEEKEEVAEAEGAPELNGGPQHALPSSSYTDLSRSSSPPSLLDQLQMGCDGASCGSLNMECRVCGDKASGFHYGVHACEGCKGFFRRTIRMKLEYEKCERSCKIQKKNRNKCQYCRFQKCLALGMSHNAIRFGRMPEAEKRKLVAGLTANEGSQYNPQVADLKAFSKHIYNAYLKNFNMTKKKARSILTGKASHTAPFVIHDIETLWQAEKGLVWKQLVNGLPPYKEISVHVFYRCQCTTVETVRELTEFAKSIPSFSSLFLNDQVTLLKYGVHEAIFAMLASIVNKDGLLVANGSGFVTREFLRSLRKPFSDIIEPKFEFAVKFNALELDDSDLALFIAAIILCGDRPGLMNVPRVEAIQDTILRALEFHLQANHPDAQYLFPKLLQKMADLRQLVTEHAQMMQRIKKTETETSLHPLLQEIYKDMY
Sequence of Voltage-gated inwardly rectifying potassium channel KCNH2 (Homo sapiens) (Q12809 whole entry, looked up): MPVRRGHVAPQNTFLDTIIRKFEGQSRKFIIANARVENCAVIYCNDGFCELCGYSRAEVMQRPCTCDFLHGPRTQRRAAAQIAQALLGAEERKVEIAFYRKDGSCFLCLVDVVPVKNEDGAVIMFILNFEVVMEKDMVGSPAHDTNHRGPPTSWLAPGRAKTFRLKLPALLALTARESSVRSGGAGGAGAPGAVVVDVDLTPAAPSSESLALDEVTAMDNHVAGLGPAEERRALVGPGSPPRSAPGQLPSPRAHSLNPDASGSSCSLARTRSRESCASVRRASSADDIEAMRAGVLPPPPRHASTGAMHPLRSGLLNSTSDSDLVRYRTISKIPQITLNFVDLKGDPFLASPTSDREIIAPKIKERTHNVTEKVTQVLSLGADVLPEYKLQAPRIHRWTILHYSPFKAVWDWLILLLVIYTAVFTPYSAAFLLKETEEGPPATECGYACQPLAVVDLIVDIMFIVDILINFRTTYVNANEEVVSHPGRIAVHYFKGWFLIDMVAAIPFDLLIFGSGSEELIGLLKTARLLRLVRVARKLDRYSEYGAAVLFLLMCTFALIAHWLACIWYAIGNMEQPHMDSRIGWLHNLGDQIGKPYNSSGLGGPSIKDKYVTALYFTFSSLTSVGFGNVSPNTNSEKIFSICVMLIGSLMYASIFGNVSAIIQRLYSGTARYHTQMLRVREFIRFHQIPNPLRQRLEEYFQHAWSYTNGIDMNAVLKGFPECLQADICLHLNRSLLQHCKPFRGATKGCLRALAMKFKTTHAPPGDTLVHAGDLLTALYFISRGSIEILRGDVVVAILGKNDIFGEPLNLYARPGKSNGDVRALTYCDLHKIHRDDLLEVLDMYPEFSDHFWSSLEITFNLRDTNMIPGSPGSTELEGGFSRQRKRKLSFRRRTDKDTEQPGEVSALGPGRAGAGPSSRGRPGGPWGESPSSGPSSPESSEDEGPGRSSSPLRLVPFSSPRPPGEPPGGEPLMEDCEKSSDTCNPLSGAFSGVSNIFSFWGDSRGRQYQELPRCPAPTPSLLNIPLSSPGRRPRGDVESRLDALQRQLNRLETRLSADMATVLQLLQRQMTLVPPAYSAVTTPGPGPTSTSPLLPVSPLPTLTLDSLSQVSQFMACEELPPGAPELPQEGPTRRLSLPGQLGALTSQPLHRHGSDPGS

CCC(=O)OCC(=O)[C@@]1(OC(=O)CC)[C@@H](C)C[C@H]2[C@@H]3CCC4=CC(=O)C=C[C@]4(C)[C@@]3(F)[C@@H](O)C[C@@]21C
inactive: outcome [1]

CCc1cccc2c3c([nH]c12)[C@@](CC)(CC(=O)O)OCC3
inactive: outcome [1] | outcome [2]

C=C1C[C@]23C[C@@]1(O)CC[C@H]2[C@@]12C=C[C@H](O)[C@@](C)(C(=O)O1)[C@H]2[C@@H]3C(=O)O
4.31%: max response [15]
inactive: outcome [3] | activation [4] -5.06% | outcome [5] | outcome [7] | outcome [8] | outcome [9] | outcome [10] | outcome [11] | outcome [13] | outcome [14] | max response [16] 6.93% | activity change % (negative = inhibition) [17] 23.9% | outcome [18]
8.68%: max response [6]
-10.6%: max response [12]

O=C(/C=C/C=C/c1ccc2c(c1)OCO2)N1CCCCC1
-63.1%: max response [6]
inactive: outcome [7] | outcome [10] | outcome [11] | outcome [14] | activity change % (negative = inhibition) [17] -4.09%

CCOC(=O)C(CCc1ccccc1)NC(C)C(=O)N1Cc2ccccc2CC1C(=O)O (stereo unspecified)
inactive: outcome [1] | outcome [2]

COc1ccc(CCC(=O)c2c(O)cc(O[C@@H]3O[C@H](CO)[C@@H](O)[C@H](O)[C@H]3O[C@@H]3O[C@@H](C)[C@H](O)[C@@H](O)[C@H]3O)cc2O)cc1O
inactive: activation [19] 12.1% | outcome [20] | activation [4] -0.542% | outcome [5] | outcome [8] | outcome [10] | outcome [11] | outcome [13] | outcome [14] | max response [16] 10.3% | activity change % (negative = inhibition) [17] -11.4% | outcome [18]
-15.7%: max response [15]
1.28%: max response [12]
